Inconclusive results are not listed. Active and inactive are the calls of the source. The call rests on the fitted dose curve; in most records, active means well fitted inhibition curve with a large enough effect; inconclusive means small, poorly fitted or top-dose-only effect; inactive means flat fitted curve, though single readings scatter.
Assay: Identification of antibody-drug conjugate (ADC) payloads which are substrates of ATP-binding cassette drug efflux transporters: ABCG2-HEK293-R5 cell line with Ko143
Settings: ABCG2-HEK293-R5 with Ko143, CellTiter-Glo viability, 48 h
Source text: Antibody-drug conjugates (ADCs) feature an antibody recognizing a specific protein joined to a potent toxic payload. Numerous antibody-drug conjugates have received FDA approval; however, clinical resistance arises. Resistance mechanisms include decreased expression or mutation of the antibody target, impaired payload release, or increased expression of ATP-binding cassette (ABC) efflux transporters associated with multidrug resistance. We therefore sought to characterize the interaction of ABC multidrug transporters with ADC payloads. We performed a high-throughput screen with 27 common ADC payloads using cells lines expressing ABC transporters P-glycoprotein (P-gp, encoded by ABCB1) or ABCG2 (encoded by ABCG2). Confirmatory assays were also performed using cells transfected to express P-gp, ABCG2, or MRP1 (encoded by ABCC1). Several commonly used ADC payloads were substrates of P-gp, including calicheamicin gamma1, monomethyl auristatin E, DM1, and DM4. All the pyrrolobenzodiazepines tested - SJG136, SGD-1882, SG2057, and SG3199 - were substrates of P-gp, ABCG2, and MRP1. […] These findings highlight the risk of transporter-mediated resistance with certain ADC payloads and underscore the importance of selecting payloads that evade ABC transporter recognition in future ADC development.
HEK-293 cells were transfected with empty vector (pcDNA) or vector containing the human ABCB1 (MDR-19), ABCG2 (R-5), or ABCC1 gene (MRP1) and were maintained in EMEM with 2 mg/mL G418 added to maintain transporter expression. The HeLa derivative KB-3-1 and the P-gp overexpressing KB-8-5-11 subline were maintained in DMEM; KB-8-5-11 additionally received 100 ng/mL colchicine. H460 parental cells were obtained from the Division of Cancer Treatment and Diagnosis Tumor Repository, National Cancer Institute at Frederick, MD and were cultured in RPMI. The ABCG2 expressing subline H460 MX20 was generated by selecting H460 cells in 20 nM mitoxantrone. Media in all cases was supplemented with 10% FBS and 1% penicillin-streptomycin. We explored 27 common ADC payloads, in two orthogonal, paired cell line sets-a drug selected and transfected set for each transporter--to identify substrates of the ABC transporters P-gp and ABCG2. Compounds were sourced from Levena Biopharma (San Diego, CA), Selleck Chem (Houston, TX), ChemieTek (Indianapolis, IN), or Microsource Discovery Systems (Gaylordsville, CT). Screening was performed as previously described. Briefly, cells were plated at a density of 500 cells/well in 1536 well plates with compounds added using a 1536-head pin tool (Kalypsys, San Diego CA). Cells were incubated with cytotoxic drugs and processed with CellTiter Glo reagent (Promega, Madison, WI) to determine viability after 48 hours. P-gp substrates were identified by comparing compound activity between paired sets of low-expressing (sensitive) and over-expressing (resistant) cell lines.
For `CC(C)(C)OC(=O)Nc1ccc2[nH]c(C(=O)N3C[C@@H](CCl)c4c3cc(O)c3ccccc43)cc2c1`, the Potency was 30 nM (active). For `COC(=O)c1cc2c3c(cc(O)c2[nH]1)N(C(=O)c1cc2cc(OC)c(OC)c(OC)c2[nH]1)CC3CCl` (stereo not given), the Potency was 4.2 nM (active). In the case of `CCN[C@H]1CO[C@@H](O[C@H]2[C@H](O[C@H]3C#C/C=C\C#C[C@]4(O)CC(=O)C(NC(=O)OC)=C3/C4=C\CSSSC)O[C@H](C)[C@@H](NO[C@H]3C[C@H](O)[C@H](SC(=O)c4c(C)c(I)c(O[C@@H]5O[C@@H](C)[C@H](O)[C@@H](OC)[C@H]5O)c(OC)c4OC)[C@@H](C)O3)[C@@H]2O)C[C@@H]1OC`, the Potency is reported as 3 nM (active). With `CN(C)CCOc1ccc2[nH]c(C(=O)N3C[C@@H](CCl)c4c3cc(O)c3ccccc43)cc2c1` the Potency was 1.9 nM (active). For `CCN(C(C)=O)[C@H]1CO[C@@H](O[C@H]2[C@H](O[C@H]3C#C/C=C\C#C[C@]4(O)CC(=O)C(NC(=O)OC)=C3/C4=C\CSSSC)O[C@H](C)[C@@H](NO[C@H]3C[C@H](O)[C@H](SC(=O)c4c(C)c(I)c(O[C@@H]5O[C@@H](C)[C@H](O)[C@@H](OC)[C@H]5O)c(OC)c4OC)[C@@H](C)O3)[C@@H]2O)C[C@@H]1OC`, the Potency was 33.6 nM (active).
